KB-3-1 cytotox = qHTS assay for MDR1-selective chemotherapeutics: Primary screen using the parental adenocarcinoma cell KB-3-1. KB-3-1 viability, CellTiter-Glo ATP luminescence, 72 h. Potency, µM (doses to about 46.1 µM), usual class: cytotoxic. actives 1.4% (n = 400,000). AID 1347075, 2019; note: % is set by controls: 0 for no effect and ±100 for the full control effect; nearly all actives have a fitted effect of over 60% in size
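Parental KB-3-1 viability, qHTS format: 72 h compound exposure, 37 °C; CellTiter-Glo; media-only wells and DMSO plates as controls; concentration-effect fits on corrected data.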
SW480 rereplic = A quantitative high throughput screen for small molecules that induce DNA re-replication in SW480 colon adenocarcinoma cells; Potency, µM (highest dose often 46.1 µM), inactives show at the highest dose re-replication activation, actives largely listed as activators; SW480 DNA re-replication, Hoechst DNA content imaging, 48 h; actives 1.8% (n = 340,000); AID 624297, 2012; note: % of control where 0% means no effect; nearly all actives have a fitted effect of over 55% in size
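First, 250 cells per well were seeded. Next, compound or vehicle (23 nL) was pinned in, plates sat 48 hr at 37 C. Finally Hoechst was added for 40 min before fluorescence scanning.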
MCF10A rereplic = A quantitative high throughput screen for small molecules that induce DNA re-replication in MCF 10a normal breast cells; MCF 10A DNA re-replication, Hoechst nuclear intensity, 48 h; Potency, µM (highest dose often 46.1 µM), without a hit: at the highest dose activity, positive = re-replication, hits mostly activators; actives 2.9% (n = 350,000); AID 624296, 2012; note: % of control where 0% means no effect; nearly all actives have a fitted effect of over 50% in size
ELG1 DNA repair = qHTS screen for small molecules that inhibit ELG1-dependent DNA repair in human embryonic kidney (HEK293T) cells expressing luciferase-tagged ELG1; HEK293T ELG1-luciferase reporter, luminescence, 16 h; DNA damage induced by 5-fluorouridine; Potency, µM (series often up to 46.1 µM), without a hit: at the highest dose activity change, negative = inhibition, actives largely listed as inhibitors; actives 2.3% (n = 330,000); AID 504467, 2011; note: % is set by controls: 0 for no effect and ±100 for the full control effect; nearly all actives have a fitted effect of over 55% in size
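Cells (2,000 per well) received 5-fluorouridine plus test compound or DMSO and were incubated 16 hr at 37 °C, 5% CO2. Luciferase activity was read by luminescence 30 min after ONE-Glo addition; signal suppression marked inhibition of damage-induced ELG1 function.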
KB-V1 MDR tox = qHTS assay for MDR1-selective chemotherapeutics: Primary screen using the drug-selected MDR subline cells KB-V1. actives 3.4% (n = 400,000). KB-V1 MDR cells viability, CellTiter-Glo, 72 h. Potency, µM (top dose mostly 46.1 µM), most hits filed as cytotoxic; note: % is set by controls: 0 for no effect and ±100 for the full control effect; nearly all actives have a fitted effect of over 60% in size
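Cells of the MDR subline KB-V1 are plated, dosed with compound at multiple concentrations, and incubated 72 h at 37 degrees C; CellTiter-Glo is then added and luminescence read after 10 min.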
* = called active by the depositor; i = inactive; ? = inconclusive; nt = no result shown; [ ] = another dose, or the depositor's remark. Rows were chosen to be rich in hits. Some 8.1% of all compounds tested hit in one or more screens of this group. Calls come from the whole dose curve; as a rule, active = well fitted curve in the direction sought with a large enough effect; inconclusive = small, poorly fitted or top-dose-only effect, or another doubt; inactive = no such curve, though single readings can be large; an effect the other way counts as inactive or inconclusive. Potency is the fitted concentration of half-maximal effect.

SMILES	KB-3-1 cytotox	SW480 rereplic	MCF10A rereplic	ELG1 DNA repair	KB-V1 MDR tox
C/C(=N\Nc1nc(-c2ccccn2)nc2ccccc12)c1ccc(F)cc1	i	?	7%	-6%	?
COc1ccc(-n2c(SCc3nnc(-c4ccccc4)o3)nnc2-c2ccccc2)cc1	i	-15%	17%	-18%	2.3µM*
O=C(NCC1CCN(Cc2cccc(Cl)c2)CC1)Nc1ccc(Cl)cc1	i	18%	22%	-4%	?
COc1ccc(N2CCN(C(=O)CSc3nnc4c(C)cc5cc(C)ccc5n34)CC2)cc1	i	-5%	-3%	?	5.8µM*
CC(C)(C)c1ccc(NC(=O)N2CCCN(c3ccc([N+](=O)[O-])cn3)CC2)cc1	?	2%	-13%	?	10µM*
CCCn1nc(NC(=O)c2ccccn2)c2cc3cc(C)ccc3nc21	?	7.3µM*	?	?	i
CCOCCCNC(=O)CN1C(=O)c2cccnc2Sc2ccccc21	i	nt	nt	nt	i
COc1ccc2c(c1)CC/C(=C/c1ccccn1)C2=O	i	?	?	?	i
CCN(C(=O)c1cc2c(s1)-c1ccccc1OC2)c1cc(Cl)ccc1OC	i	nt	nt	nt	i
Cc1ccc(-c2csc(NC(=O)CSC3=NCCS3)n2)cc1	i	-12%	16%	?	i
Cc1ccc(-c2csc3ncnc(NS(=O)(=O)c4ccc(Cl)cc4)c23)cc1	i	14%	?	-15%	i
CCC(=O)N1CCN(c2ccc(NC(=O)COc3ccccc3[N+](=O)[O-])cc2)CC1	?	-8%	0%	23µM*	?
Cc1cc(-c2csc(NC(=O)c3cccc(S(=O)(=O)N(C)C)c3)n2)c(C)n1-c1ccccc1	i	-2%	3%	?	i
Cc1ccc2c(c1)sc(-c1ccc(N(C)C)cc1)[n+]2C	1.8µM*	13µM*	12µM*	?	i
Clc1ccc(-c2csc3ncnc(Cl)c23)cc1	i	21µM*	18µM*	4%	i
O=C(NCCc1ccccc1)C(=O)c1c(-c2ccccc2)cc2ccccn12	i	-8%	-3%	?	21µM*
COc1ccc(OC)c(-n2cnc3cc(C(=O)NC4CCCC4)ccc32)c1	i	nt	nt	nt	i
CSc1ncccc1C(=O)Nc1ccccc1N1CCOCC1	i	-11%	1%	0%	21µM*
COc1ccc(-c2cc(C(=O)OCC(=O)N(C)C)c3ccccc3n2)cc1	i	-10%	1%	?	i
O=C(CCc1nnc(Cc2c[nH]c3ccccc23)o1)NC1CCCC1	i	-6%	-16%	0%	i
CC1=C(Nc2ccc(C(=O)O)cc2)C(=O)c2ccccc2C1=O	?	-8%	?	-3%	i
CCCCN(C(=O)CCC(=O)Nc1cc(C)on1)C(C(=O)NC1CCCC1)c1ccc(F)cc1 (stereo not drawn)	i	?	?	-4%	?
Cc1ccc2c(c1)c1ncnc(N3CCOCC3)c1n2C	i	-2%	?	?	23µM*
COc1ccc(-c2cc(=O)n(-c3nc4ccccc4[nH]3)[nH]2)cc1	21µM*	?	18µM*	?	i
Cc1cccc(Cn2ncc(Cl)c(Cl)c2=O)c1	?	5.8µM*	13µM*	?	21µM*
SMILES	KB-3-1 cytotox	SW480 rereplic	MCF10A rereplic	ELG1 DNA repair	KB-V1 MDR tox
CC1c2[nH]c3ccccc3c2CCN1C(=O)Nc1ccccc1 (stereo not drawn)	?	?	10%	?	8.2µM*
CC(C)N(Cc1nc(-c2ccc(Cl)cc2)no1)C(=O)/C=C/c1ccccc1	i	15%	?	1%	16µM*
Cc1sc2nc(C3CC3)nc(SCC(=O)N3c4ccccc4CC3C)c2c1C (stereo not drawn)	i	15µM*	9.2µM*	?	5.8µM*
CCCCCOC(=O)c1cc(=O)[nH]c2ccccc12	8.2µM*	-1%	?	?	2.3µM*
CC(Sc1nnnn1-c1ccccc1)C(=O)Nc1ccc(Cl)cn1 (stereo not drawn)	i	-2%	?	?	18µM*
CC(C)Oc1ccc(C(=O)N2CCC(c3nc4ccccc4s3)CC2)cc1	i	nt	nt	nt	i
O=C1C2C3C=CC(C3)C2C(=O)N1c1n[nH]c(CCc2ccccc2)n1 (stereo not drawn)	i	-4%	6%	12%	i
O=C(Nc1cc(=O)c2ccccc2o1)N1CCOCC1	i	0%	?	5.8µM*	?
CSc1ccc(C2NC(=O)c3ccccc3N2)cc1 (stereo not drawn)	?	9.2µM*	16µM*	nt	?
O=C(CSc1nc2[nH]c(=O)cc(O)c2s1)Nc1nccs1	i	-8%	7%	-11%	i
Cn1c(O)c(N=NC(=S)Nc2ccccc2F)c2cc(S(=O)(=O)N3CCOCC3)ccc21	?	?	5%	1.8µM*	i
O=S(=O)(c1ccc(Cl)cc1)N1CCC(N2CCCCCC2)CC1	i	1%	?	9%	i
Cc1cc(C)c(S(C)(=O)=O)c(Oc2ccc(C(C)(C)C)cc2)n1	i	-38%	20%	-11%	16µM*
COc1cc(C(=O)Nc2ccc3oc(-c4cccnc4)nc3c2)cc(OC)c1OC	i	-19%	?	23µM*	15µM*
COc1nc(-c2ccccc2)nc(-c2ccccc2)c1C	i	6%	23µM*	nt	i
O=C(CCCOc1ccc(Cl)cc1Cl)N1CCc2ccccc2C1	i	2.6µM*	3.3µM*	-8%	?
Cc1ccccc1-n1c(SCC(=O)c2cc(C)n(C)c2C)nnc1-c1ccncc1	i	4%	14%	11µM*	i
CCOc1ccc(NC(=O)Cn2nnc(-c3ccccc3NC(=O)CC)n2)cc1	i	-1%	19%	?	?
NS(=O)(=O)c1cccc(NC(=O)c2cc3ccccc3o2)c1	i	18µM*	5%	?	i
O=C(COc1ncnc2cc(Cl)ccc12)c1ccc2c(c1)OCCO2	i	-4%	1%	?	i
CCCCNC(=NCc1cccc(C(F)(F)F)c1)Nc1ccccc1	?	?	?	-6%	21µM*
Cc1ccc(C(=O)CSc2nnc(-c3ccco3)n2Cc2ccccc2)cc1	21µM*	2%	13%	?	?
